Results reported in PubChem BioAssay (Tox21).
Active and inactive are the calls of the source. Calls come from the whole dose curve; as a rule, active = well fitted activation curve with a large enough effect in the repeat runs; inconclusive = weak or mixed curves; inactive = flat fitted curve, though single readings scatter.

experiment: A CellTox Green Cytotoxicity Assay to monitor cytotoxicity in HepG2 cells - 0 hour (AID 1224882); details: CellTox Green fluorescence; series mostly up to 76.8 µM; cytotoxicity: at the top concentration; note: nearly all actives have a fitted effect of over 35% in size
Source text: National Center for Advancing Translational Sciences [NCATS]
NIH Chemical Genomics Center [NCGC]
U.S. Environmental Protection Agency [EPA]
National Institutes of Environmental Health Sciences [NIEHS]
National Toxicology Program [NTP]
Cell-based models are critical for drug discovery. Determining the natural cytotoxic effects resulting from test compounds is an essential research activity. A CellTox Green Cytotoxicity Assay to monitor cytotoxicity in real time of continues cell culture during 40 hours of the compound treatment was used to screen Tox21 10K library compounds in HepG2 cells. CellTox Green Cytotoxicity Assay is a nonlytic, homogeneous, biofluorescent method to measure cytotoxicity in cell culture after experimental manipulation. The assay system uses a proprietary asymmetric cyanine dye that is excluded from viable cells but preferentially stains the dead cell's DNA. […] Viable cells produce no appreciable increases in fluorescence. Therefore, the fluorescence signal produced by the binding interaction with dead cell DNA is proportional to cytotoxicity.
The mixture of HepG2 cell suspension and reagents were dispensed at 600cells/6 ul/well in 1536-well tissue culture treated black solid bottom plates using a Multidrop dispenser. After the assay plates were incubated at a 37 C/5% CO2 incubator for 5 hours, 23 nL of compounds dissolved in DMSO, positive and negative controls was transferred to the assay plate by a pintool work station. The plates were incubated at 37 C for 40 hours. The fluorescence intensity were measured at 0h, 8h, 16h, 24h, 32h and 40h time points using ViewLux plate reader during compound treatment.
% is set by controls: 0 for no effect and ±100 for the full control effect.

| SMILES | cytotoxicity |
| --- | --- |
| CCOP(=S)(OCC)SCSc1ccc(Cl)cc1 | -0.0466% (inactive) |
| [Cl][Sn]([Cl])([Cl])[Cl] | 1.64% (inactive) |
| CCOP(=O)(OCC)OP(=O)(OCC)OCC | 5.44% (inactive) |
| C[C@]12CC[C@H]3[C@@H](CC=C4C[C@@H](O)CC[C@@]43C)[C@@H]1CC[C@@H]2O | 10.6% [at 35.3 µM] (inactive) |
| N#CCNCC#N | 2.63% (inactive) |
| Cc1ncc2n1-c1ccc(Cl)cc1C(c1ccccc1F)=NC2 | -7.94% [at 35.3 µM] (inactive) |
| O=C1OC(c2ccc(O)c(S(=O)(=O)O)c2)(c2ccc(O)c(S(=O)(=O)O)c2)c2c(Br)c(Br)c(Br)c(Br)c21 | 3.87% [at 35.3 µM] (inactive) |
| CC1(C)COP(Oc2ccccc2)OC1 | -0.0357% (inactive) |
| CCN(CC)C(=O)[C@@H]1C=C2c3cccc4[nH]cc(c34)C[C@H]2N(C)C1 | 0.834% [at 200 µM] (inactive) |
| CSc1ccc(C(=O)C(C)(C)N2CCOCC2)cc1 | -2.01% (inactive) |
| COc1cc(OC)nc(Sc2cccc(Cl)c2C(=O)O)n1 | -9.78% (inactive) |
| Nc1c(Br)cc([N+](=O)[O-])cc1[N+](=O)[O-] | -3.23% (inactive) |
| CC(C)CP(=S)(S)CC(C)C | -0.441% (inactive) |
| ClC(Cl)(Cl)C(Cl)(Cl)Cl | 1.2% (inactive) |
| CC(COc1ccc(Oc2ccccc2)cc1)Oc1ccccn1 (stereo not given) | 4.31% (inactive) |
| COC(=O)C(C)Oc1ccc(Oc2ccc(Cl)cc2Cl)cc1 (stereo not given) | 5.79% (inactive) |
| O=C(NCO)NCO | -7.8% (inactive) |
| COCC(=O)N(c1c(C)cccc1C)N1CCOC1=O | 1.18% (inactive) |
| Cc1cccc(C#N)c1 | -2.31% (inactive) |
| CNC(=O)N(C)c1nc2ccccc2s1 | -4.71% (inactive) |

| SMILES | cytotoxicity |
| --- | --- |
| CC(C1CC1)C(O)(Cn1cncn1)c1ccc(Cl)cc1 (stereo not given) | -2.1% (inactive) |
| [As]#[In] | -3.89% (inactive) |
| CN(C)CCc1ccc(O)cc1 | -2.64% [at 35.3 µM] (inactive) |
| CCCCOC(=O)[C@@H](C)Oc1ccc(Oc2ccc(C#N)cc2F)cc1 | -2.71% (inactive) |
| Fc1ccc(C2(Cn3cncn3)OC2c2ccccc2Cl)cc1 (stereo not given) | 0.228% (inactive) |
| CC(=O)CC(c1ccc(Cl)cc1)c1c(O)c2ccccc2oc1=O (stereo not given) | -2.46% (inactive) |
| CC1(C(=O)Nc2ccc(O)c(Cl)c2Cl)CCCCC1 | 0.407% (inactive) |
| ClC(Br)Br | -12.7% (inactive) |
| N#CC(Cl)(Cl)Cl | -0.833% (inactive) |
| CN/C(=N\[N+](=O)[O-])NCC1CCOC1 (stereo not given) | 2.32% (inactive) |
| CCCCN(CCCCO)N=O | 1.6% (inactive) |
| CN1C(=S)CN=C(c2ccccc2)c2cc(Cl)ccc21 | -2.98% [at 35.3 µM] (inactive) |
| CC(Cl)(Cl)[N+](=O)[O-] | 1.22% (inactive) |
| CN1CCN(C(=O)O[C@H]2c3nccnc3C(=O)N2c2ccc(Cl)cn2)CC1 | -4.69% [at 35.3 µM] (inactive) |
| Clc1ccccc1N1CCNCC1 | 2.86% [at 35.3 µM] (inactive) |
| Cc1coc2c1CCC(C)C2 (stereo not given) | 2.64% (inactive) |
| CCCCCCI | -10.4% (inactive) |
| CC1=C(C(=O)Nc2ccccc2)S(=O)(=O)CCO1 | 0.308% (inactive) |
| CCOP(=S)(OCC)Oc1cc(-c2ccccc2)on1 | -6.54% (inactive) |
| O=C(O)c1cccc(Cl)c1 | -2.88% (inactive) |
